# PubChem BioAssay
# Results filed as inconclusive are left out. Active and inactive are the calls of the source.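 How the source made its calls, unless noted: active means GFP response, as percent of the DMSO control, above the screen-wide mean plus 3 SD, about 139; inconclusive means no response measured because the compound's own fluorescence interfered; inactive means the rest.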
# Experiments:
# [1] = yeast TOR pathway RPL19A-GFP modulators, primary screen, cell-based, S. cerevisiae, multiplex flow cytometry (AID 1862; in the data active means percent of DMSO control GFP below about 86%;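 further: lower values mimic rapamycin by blocking the RPL19A rise seen in DMSO cells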); settings: S. cerevisiae RPL19A-GFP strain, flow cytometry fluorescence, 3 h; at 10 µM; stronger effect = lower value
# [2] = modulators of MEP2-GFP levels in yeast, primary screen, S. cerevisiae, multiplex flow cytometry (AID 1867);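 further: median GFP channel fluorescence of barcode-gated MEP2-GFP cells measured by flow cytometry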; settings: S. cerevisiae MEP2-GFP strain, 3 h, at 10 µM, stronger effect = higher value, 100% means same as DMSO wells
# [3] = modulators of CIT2-GFP expression in yeast, primary screen, S. cerevisiae, GFP fusion, multiplex flow cytometry (AID 1870;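 active means percent response above a set limit, the screen-wide mean plus 3 SD, cut at about 130% in these data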;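 further: barcoded CIT2-GFP strain pooled with four other GFP strains with rapamycin as positive control; median GFP fluorescence per well over plate mean of DMSO wells so 100% = DMSO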); settings: 3 h, at 10 µM, stronger effect = higher value
# [4] = modulators of LAP4-GFP expression in yeast, primary screen, S. cerevisiae, multiplex flow cytometry (AID 1873;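 active means GFP signal, as percent of the solvent control, above the screen mean plus 3 SD, about 149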); settings: 3 h, at 10 µM, stronger effect = higher value
# [5] = modulators of AGP1-GFP expression in yeast TOR pathway, primary screen, cell-based, multiplex flow cytometry, S. cerevisiae (AID 1887;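 active means GFP signal above the screen-wide mean plus 3 SD, that is over about 124.5% of the solvent control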;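 further: AGP1-GFP fusion strain of S. cerevisiae within a five-strain barcoded multiplex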); settings: 3 h, at 10 µM, stronger effect = higher value
# [6] = inhibitors of CD8+ T cell-vesicle binding, pilot screen, LFA-1/ICAM-1 modulator project, MLPCN validation set, flow cytometry (AID 2523;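 active means response below a set limit, under 55% cells CD8-positive and vesicle-bound, and CD8 cells' 90th-percentile brightness under 279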;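 on vesicle binding response: mean PE anti-B7-1 fluorescence of CD8+ cells relative to row control; 100% = QL9-loaded vesicles with DMSO vehicle in the same plate row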); settings: 2C mouse CD8+ T cells, at 7 µM, stronger effect = lower value; double positive events: measured here: CD8+/vesicle+ event percentage
# [7] = biological target: Integrin beta-1 (Homo sapiens) + Integrin alpha-4 (Homo sapiens) (UniProt P13612+P05556); assay: inhibition of HUTS-21 binding to VLA-4, pilot screen, VLA-4 allosteric modulator project, U937 cells, HUTS-21 mAb, flow cytometry, validation set (AID 2674;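 active means inhibition above 50%, about 3 SD of the validation set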;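 further: antibody binding induced by the VLA-4 ligand LDV present at three times its Kd; 0% = LDV ligand with antibody and no compound and 100% = antibody without LDV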); settings: HUTS-21 LIBS mAb binding, at 6.7 µM, stronger effect = higher value, binding induced by LDV ligand
# [8] = superoxide lowering in aged yeast cells, pilot screen, validation compound set (AID 2706;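 active means superoxide response below 65% of plate, a cut near 3 SD across the whole screen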;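 further: yeast exposed to compound for one week at 30 degrees C before staining; 100% = mean of all compound wells on the same plate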); settings: S. cerevisiae aging, superoxide DHE fluorescence; at 10 µM, stronger effect = lower value
# [9] = biological target: Beta-adrenergic receptor kinase 1 (Homo sapiens) (UniProt P25098); assay: GRK2 binders displacing RNA aptamer, biochemical, validation, human GRK2, bead flow cytometry (AID 488806;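 active means aptamer binding inhibition above 30%, about 3 SD of noise from non-fluorescent compounds; inactive means inhibition at or below 30%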); settings: bead-bound GRK2, FAM-aptamer displacement, at 10 µM, stronger effect = higher value
# [10] = biological target: AP-2 complex subunit beta (Homo sapiens) (UniProt P63010); assay: inhibitors of arrestin peptide binding to AP2, pilot screen, biochemical, validation set, GST-AP2 beads, flow cytometry (AID 504541;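 active means inhibition above 54%, about 3 SD of non-fluorescent compounds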;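 further: AP2 carries R879A mutation and is captured from E. coli lysate; bead-bound FITC arrestin peptide fluorescence measuring arrestin peptide binding to AP2; 0% = DMSO wells and 100% = excess unlabeled arrestin peptide control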); settings: FITC arrestin peptide, at 10 µM, stronger effect = higher value, AP2 beta2 appendage fragment, R879A mutant
# [11] = yeast V-ATPase proton transport modulators, S. cerevisiae, pHLuorin, HTS validation (AID 504600; in the data active means response above about 15%;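 further: plate controls were DMSO for no effect and reference compound for full effect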); settings: S. cerevisiae pHLuorin cytosolic pH, at 10 µM, stronger effect = higher value
# [12] = test system: anti-desmoglein-3 scFv antibody binding to human DSG3; assay: inhibitors of anti-DSG3 scFv binding to DSG3, pilot screen, biochemical, validation compound set, bead-based, flow cytometry (AID 588368;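 active means binding below the plate cutoff, the plate median minus 3 SD, with a reading above zero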;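 further: signal is the median channel fluorescence of bead-bound GFP antibody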); settings: Protein G beads, DSG3-Fc, scFv-GFP binding, at 10 µM, stronger effect = lower value
# [13] = inhibitors of fungal efflux pumps CDR1, CDR2, MDR1, pilot screen, validation compound set, multiplex, phenotypic (AID 588506;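 active means efflux inhibition above 0.42, the validation set average plus 4 SD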;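 further: Nile Red retained in cells so higher fluorescence means more efflux inhibition; 0 = negative control wells and 1 = enniatin B 25 µM full block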); settings: S. cerevisiae pump-expressing triplex, Nile Red efflux flow cytometry; at 10 µM; stronger effect = higher value; the pumps come from Candida albicans
# [14] = biological target: ATP-binding cassette sub-family B member 6 (Homo sapiens) (UniProt Q9NP58); assay: ABCB6 transporter inhibitors, pilot screen, K562-ABCB6 cells, flow cytometry, validation set (AID 588550;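 active means inhibition above the screen-wide mean plus 3 SD, about 51%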;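 further: 0% = DMSO wells and 100% = benzethonium chloride 70 µM positive control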); settings: K562-ABCB6 porphyrin accumulation, 1 h, at 10 µM, stronger effect = higher value
# [15] = promoters of myeloid differentiation in arrested cells, primary screen, cell-based, GFP/MAC1 double positive, flow cytometry, validation set (AID 588685;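 active means differentiation response of at least 50%, scaled between solvent and reference control, from cells with both markers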;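 further: compound exposure lasts four days before antibody staining and flow analysis; 0% = DMSO wells and 100% = 5 µM fulvestrant positive control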); settings: ER-HoxA9 marrow cells, stronger effect = higher value, normalized: vehicle 0, fulvestrant 100
# [16] = biological target: Beta-2 adrenergic receptor (Homo sapiens) (UniProt P07550); assay: beta2AR agonists driving receptor internalization, pilot screen, cell-based, FAP fluorogen, flow cytometry, validation set (AID 504459;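 active means percent response above 42, roughly 3 SD of non-fluorescent test compounds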;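 further: agonist-driven loss of surface beta2AR via internalization measured by FAP dye flow cytometry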); settings: Am2.2-beta2AR cells, FAP surface receptor flow cytometry; at 10 µM; stronger effect = higher value
# Sequence of Beta-2 adrenergic receptor (Homo sapiens) (P07550 whole entry, looked up): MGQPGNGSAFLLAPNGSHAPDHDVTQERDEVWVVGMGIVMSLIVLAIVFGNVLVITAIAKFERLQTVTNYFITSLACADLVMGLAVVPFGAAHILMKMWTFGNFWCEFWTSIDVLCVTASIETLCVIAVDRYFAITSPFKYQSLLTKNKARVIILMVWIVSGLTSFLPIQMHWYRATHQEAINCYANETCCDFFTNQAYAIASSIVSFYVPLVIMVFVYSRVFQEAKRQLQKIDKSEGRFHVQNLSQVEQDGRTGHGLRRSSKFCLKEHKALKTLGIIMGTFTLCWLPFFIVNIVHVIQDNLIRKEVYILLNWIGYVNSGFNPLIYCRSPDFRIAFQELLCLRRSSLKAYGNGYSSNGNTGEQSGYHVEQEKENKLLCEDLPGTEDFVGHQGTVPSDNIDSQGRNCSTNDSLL
# Sequence of Beta-adrenergic receptor kinase 1 (Homo sapiens) (P25098 whole entry, looked up): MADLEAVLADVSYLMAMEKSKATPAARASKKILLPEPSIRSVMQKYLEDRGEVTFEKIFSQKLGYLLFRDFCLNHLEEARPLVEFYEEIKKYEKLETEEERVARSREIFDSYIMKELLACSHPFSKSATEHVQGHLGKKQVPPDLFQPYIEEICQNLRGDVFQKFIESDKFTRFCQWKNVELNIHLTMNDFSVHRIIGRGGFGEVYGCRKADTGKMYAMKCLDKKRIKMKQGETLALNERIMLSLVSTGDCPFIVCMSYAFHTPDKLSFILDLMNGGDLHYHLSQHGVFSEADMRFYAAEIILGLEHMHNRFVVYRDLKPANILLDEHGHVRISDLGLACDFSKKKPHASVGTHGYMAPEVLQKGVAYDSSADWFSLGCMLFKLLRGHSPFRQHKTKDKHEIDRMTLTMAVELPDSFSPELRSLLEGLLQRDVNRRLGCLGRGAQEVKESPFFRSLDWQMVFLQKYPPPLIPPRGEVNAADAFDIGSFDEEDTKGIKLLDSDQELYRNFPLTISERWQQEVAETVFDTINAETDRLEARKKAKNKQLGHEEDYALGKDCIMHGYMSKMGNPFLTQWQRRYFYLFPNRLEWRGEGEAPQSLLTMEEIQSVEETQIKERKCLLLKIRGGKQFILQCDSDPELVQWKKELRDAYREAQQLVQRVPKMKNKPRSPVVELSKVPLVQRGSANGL
# Sequence of Integrin beta-1 (Homo sapiens) + Integrin alpha-4 (Homo sapiens) (P05556 whole entry, looked up): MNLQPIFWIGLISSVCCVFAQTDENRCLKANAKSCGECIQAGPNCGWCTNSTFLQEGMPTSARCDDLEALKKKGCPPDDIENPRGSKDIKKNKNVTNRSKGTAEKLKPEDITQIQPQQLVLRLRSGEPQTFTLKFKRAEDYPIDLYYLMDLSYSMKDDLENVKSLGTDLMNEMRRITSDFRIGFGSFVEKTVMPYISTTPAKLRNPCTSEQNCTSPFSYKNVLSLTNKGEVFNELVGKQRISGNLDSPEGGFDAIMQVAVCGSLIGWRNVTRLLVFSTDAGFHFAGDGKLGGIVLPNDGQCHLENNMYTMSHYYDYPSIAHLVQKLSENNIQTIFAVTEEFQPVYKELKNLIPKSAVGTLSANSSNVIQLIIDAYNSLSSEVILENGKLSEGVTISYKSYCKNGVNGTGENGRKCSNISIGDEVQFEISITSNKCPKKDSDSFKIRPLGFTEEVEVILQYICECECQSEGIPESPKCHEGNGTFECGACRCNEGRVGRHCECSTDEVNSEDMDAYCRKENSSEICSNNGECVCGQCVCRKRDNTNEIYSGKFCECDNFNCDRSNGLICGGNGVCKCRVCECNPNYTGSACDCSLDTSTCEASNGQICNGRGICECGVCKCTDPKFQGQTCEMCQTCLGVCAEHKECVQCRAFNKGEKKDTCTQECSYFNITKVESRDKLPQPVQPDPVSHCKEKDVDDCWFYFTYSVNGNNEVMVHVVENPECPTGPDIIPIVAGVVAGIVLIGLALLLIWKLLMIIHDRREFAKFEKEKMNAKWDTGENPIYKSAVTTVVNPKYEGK
# Sequence of Integrin beta-1 (Homo sapiens) + Integrin alpha-4 (Homo sapiens) (P13612 whole entry, looked up): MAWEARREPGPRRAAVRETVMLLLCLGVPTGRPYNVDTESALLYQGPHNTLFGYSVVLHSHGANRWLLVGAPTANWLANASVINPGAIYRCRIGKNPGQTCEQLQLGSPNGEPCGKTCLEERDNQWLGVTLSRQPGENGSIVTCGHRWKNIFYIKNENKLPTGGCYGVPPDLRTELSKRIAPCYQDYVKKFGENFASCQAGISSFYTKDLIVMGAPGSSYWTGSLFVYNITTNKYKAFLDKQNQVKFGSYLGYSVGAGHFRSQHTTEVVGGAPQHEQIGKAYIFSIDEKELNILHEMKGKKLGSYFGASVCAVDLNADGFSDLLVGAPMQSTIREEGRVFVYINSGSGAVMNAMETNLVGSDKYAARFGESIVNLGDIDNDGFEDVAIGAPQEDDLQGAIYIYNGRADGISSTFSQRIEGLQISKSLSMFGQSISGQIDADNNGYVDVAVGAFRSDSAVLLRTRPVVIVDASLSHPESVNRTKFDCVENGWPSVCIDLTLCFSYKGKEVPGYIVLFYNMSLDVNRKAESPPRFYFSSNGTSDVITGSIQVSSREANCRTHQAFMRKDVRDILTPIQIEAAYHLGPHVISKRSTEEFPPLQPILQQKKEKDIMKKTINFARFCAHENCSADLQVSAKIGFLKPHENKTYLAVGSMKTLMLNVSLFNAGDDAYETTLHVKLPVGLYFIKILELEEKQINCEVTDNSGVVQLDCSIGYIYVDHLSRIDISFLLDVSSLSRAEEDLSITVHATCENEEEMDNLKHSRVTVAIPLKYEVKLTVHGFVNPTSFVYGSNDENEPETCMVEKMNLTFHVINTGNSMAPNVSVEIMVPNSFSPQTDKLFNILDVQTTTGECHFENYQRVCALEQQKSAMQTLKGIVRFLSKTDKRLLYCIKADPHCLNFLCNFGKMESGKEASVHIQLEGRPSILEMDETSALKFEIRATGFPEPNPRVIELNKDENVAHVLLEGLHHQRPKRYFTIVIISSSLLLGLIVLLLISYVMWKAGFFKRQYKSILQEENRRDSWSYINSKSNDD
# Sequence of ATP-binding cassette sub-family B member 6 (Homo sapiens) (Q9NP58 whole entry, looked up): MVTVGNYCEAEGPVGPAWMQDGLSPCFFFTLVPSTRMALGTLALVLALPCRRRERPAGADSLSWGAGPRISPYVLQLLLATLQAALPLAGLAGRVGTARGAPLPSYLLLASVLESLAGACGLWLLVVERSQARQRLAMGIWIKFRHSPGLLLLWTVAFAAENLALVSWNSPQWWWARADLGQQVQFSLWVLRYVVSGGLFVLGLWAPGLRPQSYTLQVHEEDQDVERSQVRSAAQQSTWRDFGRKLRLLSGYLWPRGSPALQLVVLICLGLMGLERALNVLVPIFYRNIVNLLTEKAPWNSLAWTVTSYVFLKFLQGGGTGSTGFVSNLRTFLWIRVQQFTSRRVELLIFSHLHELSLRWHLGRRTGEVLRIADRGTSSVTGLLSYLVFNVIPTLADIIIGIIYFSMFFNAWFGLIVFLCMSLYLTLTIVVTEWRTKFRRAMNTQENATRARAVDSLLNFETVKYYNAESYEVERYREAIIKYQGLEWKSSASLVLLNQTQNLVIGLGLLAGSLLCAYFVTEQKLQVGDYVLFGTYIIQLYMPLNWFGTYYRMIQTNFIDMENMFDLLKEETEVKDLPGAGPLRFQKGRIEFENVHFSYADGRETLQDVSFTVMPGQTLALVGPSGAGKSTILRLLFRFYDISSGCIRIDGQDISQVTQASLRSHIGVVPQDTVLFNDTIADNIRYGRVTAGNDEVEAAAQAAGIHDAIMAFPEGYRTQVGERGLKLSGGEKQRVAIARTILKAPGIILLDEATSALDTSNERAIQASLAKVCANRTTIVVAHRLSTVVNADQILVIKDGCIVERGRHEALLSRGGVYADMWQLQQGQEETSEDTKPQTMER
# Sequence of AP-2 complex subunit beta (Homo sapiens) (P63010 whole entry, looked up, the tested form may be a part, one chain of several): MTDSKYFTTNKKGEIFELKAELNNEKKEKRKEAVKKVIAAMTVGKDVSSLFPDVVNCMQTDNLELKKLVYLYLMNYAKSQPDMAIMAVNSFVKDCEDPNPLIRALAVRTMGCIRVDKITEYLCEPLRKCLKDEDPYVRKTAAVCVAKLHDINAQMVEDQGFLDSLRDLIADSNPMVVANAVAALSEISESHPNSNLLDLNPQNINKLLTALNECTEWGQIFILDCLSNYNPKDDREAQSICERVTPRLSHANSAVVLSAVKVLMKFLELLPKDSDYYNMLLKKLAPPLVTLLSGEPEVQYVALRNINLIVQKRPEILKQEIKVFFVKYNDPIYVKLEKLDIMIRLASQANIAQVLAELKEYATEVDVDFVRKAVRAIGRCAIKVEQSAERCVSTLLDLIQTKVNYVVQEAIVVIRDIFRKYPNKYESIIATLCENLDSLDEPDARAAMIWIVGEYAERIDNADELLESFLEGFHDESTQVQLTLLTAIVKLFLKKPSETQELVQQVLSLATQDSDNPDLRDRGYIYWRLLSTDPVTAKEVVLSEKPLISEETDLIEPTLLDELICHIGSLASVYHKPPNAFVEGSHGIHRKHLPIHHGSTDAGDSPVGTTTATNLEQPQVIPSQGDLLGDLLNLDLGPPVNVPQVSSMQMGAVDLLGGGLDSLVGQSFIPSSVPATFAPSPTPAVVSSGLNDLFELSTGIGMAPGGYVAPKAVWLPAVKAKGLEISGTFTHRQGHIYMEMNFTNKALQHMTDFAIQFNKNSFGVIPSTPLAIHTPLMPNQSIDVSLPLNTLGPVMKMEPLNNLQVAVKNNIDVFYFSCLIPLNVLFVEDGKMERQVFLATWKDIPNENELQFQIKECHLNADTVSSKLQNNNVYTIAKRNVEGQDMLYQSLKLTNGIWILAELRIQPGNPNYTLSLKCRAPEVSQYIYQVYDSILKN
SMILES,percent of DMSO control GFP [1],GFP response vs DMSO [2],percent response of DMSO control [3],GFP response vs DMSO [4],"GFP response, % of DMSO [5]",double positive events [6] [%],vesicle binding response [6],inhibition [7],superoxide response (% of plate) [8],aptamer binding inhibition [9],inhibition [10],response [11],binding (% of control) [12],efflux inhibition (fraction of control) [13],inhibition [14],differentiation response [15],response [16]
CCOC(=O)c1ccc(N2C(=O)C(CC(N)=O)N(CCc3ccc(OC)c(OC)c3)C2=S)cc1 (stereo unspecified),96.9% (inactive),105% (inactive),94.9% (inactive),96.4% (inactive),88.8% (inactive),46.3,153% (inactive),-10.5% (inactive),107% (inactive),2% (inactive),18.9% (inactive),1.03% (inactive),97.2% (inactive),0.75 (active),21% (inactive),-21.2% (inactive),
O=C(NCCCCCc1nc2ccccc2[nH]1)c1ccccc1Cl,101% (inactive),107% (inactive),98.6% (inactive),95.9% (inactive),103% (inactive),62.5,124% (inactive),-7.79% (inactive),102% (inactive),3% (inactive),,-2.36% (inactive),109% (inactive),0.69 (active),6% (inactive),10.1% (inactive),25.8% (inactive)
CC(C)NC(=O)c1ccc(C(C)C)cc1,98.4% (inactive),102% (inactive),108% (inactive),118% (inactive),101% (inactive),63.6,255% (inactive),-11.3% (inactive),109% (inactive),-2% (inactive),-5.8% (inactive),-1.44% (inactive),102% (inactive),,13% (inactive),2.4% (inactive),0.9% (inactive)
COc1ccc(CN(CCN(C)C)c2ccccn2)cc1,102% (inactive),107% (inactive),108% (inactive),103% (inactive),107% (inactive),60.3,60% (inactive),2.66% (inactive),109% (inactive),0% (inactive),-5.39% (inactive),0.3% (inactive),99.3% (inactive),,4% (inactive),2.2% (inactive),-10.3% (inactive)
Nc1nnc(-c2cccc(Cl)c2Cl)c(N)n1,101% (inactive),108% (inactive),103% (inactive),100% (inactive),103% (inactive),49.8,120% (inactive),9.63% (inactive),110% (inactive),2% (inactive),-13.2% (inactive),-3.91% (inactive),94.9% (inactive),,4% (inactive),-8.96% (inactive),6.9% (inactive)
CC(C)C[C@H](NC(=O)NC(C)C)C(=O)O,103% (inactive),105% (inactive),95.5% (inactive),95.9% (inactive),99.8% (inactive),60.1,136% (inactive),9.63% (inactive),111% (inactive),-1% (inactive),-6.27% (inactive),-3.73% (inactive),96.8% (inactive),-0.12 (inactive),0% (inactive),-10.4% (inactive),2.78% (inactive)
Cn1cc(CN2CCCC(CO)(Cc3cccc(Cl)c3)C2)cn1 (stereo unspecified),98% (inactive),102% (inactive),98.2% (inactive),97.2% (inactive),99.5% (inactive),59.5,57.6% (inactive),9.71% (inactive),92.7% (inactive),0% (inactive),,-0.03% (inactive),102% (inactive),-0.66 (inactive),2% (inactive),-1.88% (inactive),30.5% (inactive)
O=C(NNC(=O)c1cccs1)c1ccco1,104% (inactive),104% (inactive),111% (inactive),111% (inactive),111% (inactive),56.8,159% (inactive),-3.04% (inactive),95.2% (inactive),1% (inactive),-10.8% (inactive),8.92% (inactive),102% (inactive),-0.05 (inactive),16% (inactive),1.41% (inactive),
CCS(=O)(=O)CCn1c([N+](=O)[O-])cnc1C,96.4% (inactive),106% (inactive),95.9% (inactive),94.3% (inactive),97.8% (inactive),47.3,136% (inactive),12.8% (inactive),108% (inactive),8% (inactive),-4.86% (inactive),5.33% (inactive),99.1% (inactive),0.18 (inactive),4% (inactive),-5.05% (inactive),
O=c1ccn([C@@H]2O[C@H](CO)[C@@H](O)[C@H]2O)c(=O)[nH]1,102% (inactive),102% (inactive),93.8% (inactive),98.3% (inactive),109% (inactive),63.9,124% (inactive),11.7% (inactive),99.8% (inactive),3% (inactive),10.2% (inactive),1.83% (inactive),102% (inactive),,1% (inactive),24.6% (inactive),-22.4% (inactive)
CO[C@@H]1O[C@@H]2COC(c3ccccc3)O[C@@H]2[C@@H](OC)[C@@H]1O (stereo partly specified),103% (inactive),104% (inactive),106% (inactive),96.4% (inactive),99.6% (inactive),56,166% (inactive),5.36% (inactive),117% (inactive),5% (inactive),15.1% (inactive),4.1% (inactive),102% (inactive),0.1 (inactive),4% (inactive),-9.89% (inactive),
CN1CCC(=C2c3ccccc3CC(=O)c3sccc32)CC1,101% (inactive),101% (inactive),108% (inactive),94.8% (inactive),101% (inactive),62.4,136% (inactive),-3.77% (inactive),96.5% (inactive),-2% (inactive),-10.2% (inactive),1.45% (inactive),105% (inactive),,4% (inactive),-14.8% (inactive),11.7% (inactive)
COC(=O)c1ccccc1OCCOCCOc1cccc2ccc(C)nc12,106% (inactive),103% (inactive),99.8% (inactive),90.3% (inactive),100% (inactive),49.8,145% (inactive),14.7% (inactive),116% (inactive),2% (inactive),-2.13% (inactive),4.14% (inactive),103% (inactive),-0.05 (inactive),9% (inactive),-13.1% (inactive),
Cc1ncc([N+](=O)[O-])n1CC(O)CCl (stereo unspecified),101% (inactive),103% (inactive),102% (inactive),104% (inactive),100% (inactive),59.5,193% (inactive),7.22% (inactive),101% (inactive),4% (inactive),24.7% (inactive),-1.86% (inactive),105% (inactive),-0.09 (inactive),8% (inactive),-0.2% (inactive),
C[C@@H]1C[C@H]2[C@@H]3CCC4=CC(=O)C=C[C@]4(C)[C@@]3(F)[C@@H](O)C[C@]2(C)[C@H]1C(=O)CO,102% (inactive),97.9% (inactive),109% (inactive),81.3% (inactive),96.6% (inactive),54.1,226% (inactive),-12.4% (inactive),107% (inactive),-2% (inactive),-3.18% (inactive),-6.95% (inactive),97.8% (inactive),-0.12 (inactive),6% (inactive),-11.5% (inactive),
COc1ccc(C(=O)/C=C/c2ccc(OC(=O)c3cc(OC)c(OC)c(OC)c3)cc2)cc1,100% (inactive),102% (inactive),87.3% (inactive),114% (inactive),105% (inactive),60.7,179% (inactive),-7.93% (inactive),96.7% (inactive),-2% (inactive),,-3.29% (inactive),97.4% (inactive),0.42 (inactive),0% (inactive),20.6% (inactive),-6.42% (inactive)
COc1ccc2nc(Nc3nc(CSc4ccc(C)cc4)cc(=O)[nH]3)nc(C)c2c1,99% (inactive),103% (inactive),98.8% (inactive),90.3% (inactive),104% (inactive),63.5,217% (inactive),8.15% (inactive),104% (inactive),0% (inactive),8.24% (inactive),-0.97% (inactive),103% (inactive),-0.43 (inactive),6% (inactive),-24.4% (inactive),
Nc1nc2c(ncn2COC(CO)CO)c(=O)[nH]1,97.3% (inactive),106% (inactive),96.4% (inactive),125% (inactive),119% (inactive),60.3,212% (inactive),-11.3% (inactive),106% (inactive),-6% (inactive),-16.5% (inactive),-2.35% (inactive),98% (inactive),,5% (inactive),-10.9% (inactive),-20.9% (inactive)
CC(C)CN1CC(C(=O)O)CC1=O (stereo unspecified),96.1% (inactive),101% (inactive),96% (inactive),104% (inactive),102% (inactive),56,66.5% (inactive),1.12% (inactive),102% (inactive),0% (inactive),,-1.05% (inactive),104% (inactive),-0.57 (inactive),4% (inactive),5.73% (inactive),-5.23% (inactive)
COc1cc(Cl)cc2c1Sc1ccccc1/C2=C/CCN(C)C,97.1% (inactive),105% (inactive),94.9% (inactive),93.7% (inactive),92.6% (inactive),63.9,1310% (inactive),-7.47% (inactive),104% (inactive),-8% (inactive),,0.4% (inactive),110% (inactive),-0.09 (inactive),0% (inactive),-2.64% (inactive),20% (inactive)
